Several values for one entry are separate records, joined by “and”; a condition that tells them apart may be missing. Identical values can stand only once. This is part of a sample that, as a whole, favours compounds with a hit. Of some 83,000 tested, about 20% had one in any assay.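 Treatment: one concentration, 48 hours, 96-well format. Scoring: percent growth, with anything below 10 considered active.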 Activity calls are given as the source filed them.
What follows are compounds tested on MDA-MB-468 breast (assay: NCI-60 one-dose screen, 48 h (100 = growth as untreated, 0 = no growth, -100 = all killed)). Conditions: 10 µM unless noted.
In the case of `COc1ccc(C(=O)c2cc(OC)c(OC)c(OC)c2)cc1O`, the growth is reported as -14.4% (active).
For `CCCCCn1sc(=O)n(Cc2ccc(CNC(=O)C(C)c3ccc(CC(C)C)cc3)cc2)c1=O` (stereo not drawn), the growth was 106% (inactive) and -81% (active).
`O=C1C(Cl)=C(Nc2cccc3ccccc23)C(=O)c2ccccc21` was tested, and the growth was -3.45% (active).
With `CS(=O)(=O)N1CCN(Cc2cc3nc(-c4cccc5[nH]ncc45)nc(N4CCOCC4)c3s2)CC1` the growth was -19.6% (active).
For `C=C1CC[C@@H]2[C@](C)(COC(C)=O)[C@H](OC(C)=O)CC[C@@]2(C)[C@@H]1CC(Nc1ccc(S(=O)(=O)Nc2ncccn2)cc1)C1=CCOC1=O` (stereo partly drawn), the growth was -54% (active).
For `COc1cc2cc(Oc3ccc(NC(=O)Nc4ccc(F)c(C(F)(F)F)c4)cc3)c(C)nc2cc1OCCN1CCCCC1`, the growth was 71.3% (inactive).
For `COc1cc(NS(C)(=O)=O)ccc1Nc1c2ccc(Cl)cc2nc2c(OC)cccc12`, the growth was -34.1% (active).
In the case of `Fc1cc2[nH]ncc2c2c3c(c(-c4cn[nH]c4)nc12)CCCC3`, the growth is reported as -22.4% (active).
`NS(=O)(=O)c1ccc(Nc2nc(SCC(=O)c3ccc(Cl)cc3)nc3ccccc23)cc1` was tested, and the growth was 82.4% (inactive).
With `COC(=O)c1c(C)nc(C)c2c1C(=O)C(Br)=C(NCc1ccccc1)C2=O` the growth was -21.3% (active).
With `Oc1[nH]c2cc(Cl)ccc2c1/C=c1/ccc2c(c1)N=C(c1cc(F)cc(F)c1)N=2` the growth was -19.6% (active).
For `c1ccc(Cn2cc3c(c2)-c2oncc2CC3)cc1`, the growth was 47.2% (inactive).
`Cc1cc(NN=C(c2ccc(O)cc2)c2ccc(O)cc2)c([N+](=O)[O-])cc1[N+](=O)[O-]` was tested, and the growth was 92.8% (inactive).
